AC50 and outcome data for 15 molecules are collected here from PubChem BioAssay (EPA / NIEHS).

As a reminder, the AC50 is the midpoint of the concentration-response curve, whichever way the signal moves.

Values joined by “and” are separate entries in the source; they are usually repeats but may differ in a detail not shown here. Equal entries are not always repeated. Results filed as inconclusive are left out. Some structures have more than one record in an assay (separate samples or runs), and their calls can disagree. Active and inactive are the calls of the source. How the source made its calls, unless noted: active means hit-call score of the fitted dose curve at least 0.9, where 1 is the maximum; inactive means score below 0.9.

A short description of assay [1]: CCTE_Shafer_MEA_dev_correlation_coefficient_mean: CCTE's Neural Network Formation Assay for Mean Correlation Coefficient, Shafer Lab (AID 2284093).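 On AC50: well mean pairwise spike train correlation integrated as AUC over recording days 5 to 12; potency fitted for loss of correlation relative to DMSO vehicle wells.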 The method in brief: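 Read-out: well-mean correlation coefficient of spike trains between electrode pairs, collapsed over four recording days as trapezoidal area-under-the-curve. Developing rat cortical neuron networks grown on MEAs received test chemical continuously from plating.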

A short description of assay [2]: UKN2_HCS_IMR90_neural_migration: University of Konstanz (UKN) Leist Lab Neural Crest Cell Migration Assay in human induced IMR90 Pluripotent Stem Cells (UKN2) (AID 2284204). As to conditions: actives raise or lower the signal. The method in brief: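 iPSC-derived IMR90 neural crest cells on PLO/laminin/fibronectin were seeded around silicone stoppers; after stopper removal, migration in N2-S medium with EGF and FGF ran 24 h before 24 h chemical exposure. Calcein-AM/Hoechst high-content imaging; bidirectional fit versus DMSO.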

The nature of assay [3]: UKN4_HCS_LUHMES_neurite_outgrowth: University of Konstanz (UKN) Leist Lab Neurite Outgrowth Assay in human LUHMES cells (UKN4) (AID 2284206). As to conditions: actives raise or lower the signal. In a few lines:
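Human LUHMES neuronal precursors, differentiated 2 days then replated without cAMP and GDNF, exposed to compounds for 24 h. Neurite area imaged by high-content microscopy after calcein-AM live staining; Hoechst H-33342 for viability; bidirectional fit versus DMSO.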

Assay [4] can be described thus: IUF_NPC1b_proliferation_BrdU_72hr: Leibniz Research Institute for Environmental Medicine (IUF) 72-hour Neural Progenitor Cell Bromodeoxyuridine (BrdU) Proliferation Assay (NPC1b) (AID 2284207). The method in brief:
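hNPC spheres (primary, GW 16-19 fetal cortex), single sphere/well, EGF+FGF medium; 72 h compound, no renewal; BrdU pulse last 16 h; luminescent ELISA; activity vs DMSO baseline; growth-factor withdrawal as positive control.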

Assay [5] can be described thus: IUF_NPC1a_proliferation_area_72hr: Leibniz Research Institute for Environmental Medicine (IUF) 72-hour Neural Progenitor Cell Proliferation Area Assay (NPC1a) (AID 2284208). In a few lines: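 Proliferation is scored as sphere area gain in primary human fetal neural progenitors treated for 72 h in EGF/FGF-containing medium. Viability, LDH and BrdU readouts come from the same wells.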

Assay [6] can be described thus: IUF_NPC1_viability_72hr: Viability Assessment at 72 hours in the Leibniz Research Institute for Environmental Medicine (IUF) Neural Progenitor Cell Proliferation Assay (NPC1) (AID 2284209). In a few lines: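 Single spheres (0.25-0.35 mm) of human fetal cortex-derived neural progenitor cells were grown in proliferation medium with EGF and FGF at 37C and 5% CO2. They were exposed for 72 h without renewal, and viability was read by alamar blue resorufin fluorescence.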

Assay [7] in a line: CCTE_Mundy_HCI_Cortical_Synap_Neur_Matur_NeuriteSpotCountPerNeuriteLength: CCTE's Synaptogenesis and Neurite Maturation Assay in rat cortical cells for Neurite Spot Count per Neurite Length, Mundy Lab (AID 2284210). In a few lines:
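Rat primary cortical cultures, glia arrested with AraC at DIV 5, were dosed with media change at DIV 7 and fixed at DIV 12. Synaptophysin puncta per MAP2-labelled neurite length were quantified by high-content imaging versus DMSO.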

Assay [8] in a line: CCTE_Mundy_HCI_Cortical_Synap_Neur_Matur_BPCount: CCTE's Synaptogenesis and Neurite Maturation Assay in rat cortical cells for Branch Point Count, Mundy Lab (AID 2284211). The method in brief: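 Rat primary cortical cultures, AraC added DIV 5; chemicals dosed DIV 7 through DIV 12. Fixed cells stained for MAP2, synaptophysin and Hoechst; neurite branch points counted by automated high-content imaging, fitted relative to DMSO.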

Assay [9] in a line: CCTE_Mundy_HCI_Cortical_NOG_NeuriteCount: CCTE's Neurite Outgrowth Assay in rat cortical cells for Neurite Count, Mundy Lab (AID 2284212).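 Further: cells fixed about two days after chemical exposure began.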 In a few lines: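 Neurite number per cell from high-content imaging of betaIII-tubulin immunostaining, with Hoechst nuclear counterstain.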
A short description of assay [10]: CCTE_Mundy_HCI_Cortical_NOG_NeuriteLength: CCTE's Neurite Outgrowth Assay in rat cortical cells for Neurite Length, Mundy Lab (AID 2284213).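 On AC50: neurites imaged about 48 to 50 h after chemical exposure began.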 In a few lines: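 Neurite length was read by high-content imaging of βIII-tubulin-labelled neurites in rat primary cortical cultures. Activity was fitted relative to DMSO.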
A short description of assay [11]: CCTE_Mundy_HCI_Cortical_Synap_Neur_Matur_NeuriteLength: CCTE's Synaptogenesis and Neurite Maturation Assay in rat cortical cells for Neurite Length, Mundy Lab (AID 2284214). The method in brief:
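Rat primary cortical cultures, AraC added DIV 5, dosed DIV 7 through DIV 12 […]. Fixed, MAP2/synaptophysin immunostained with Hoechst; neurite length by high-content imaging, fitted in positive direction versus DMSO.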

The nature of assay [12]: CCTE_Mundy_HCI_Cortical_Synap_Neur_Matur_NeuriteSpotCountPerNeuron: CCTE's Synaptogenesis and Neurite Maturation Assay in rat cortical cells for Neurite Spot Count per Neuron Count, Mundy Lab (AID 2284215). In a few lines:
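Synapse density is scored as synaptophysin spots along neurites per neuron in fixed rat cortical neurons, measured at DIV 12 after chemical dosing at DIV 7. DMSO is the negative control and activity baseline.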

The nature of assay [13]: CCTE_Mundy_HCI_Cortical_Synap_Neur_Matur_SynapseCount: CCTE's Synaptogenesis and Neurite Maturation Assay in rat cortical cells for Synapse Count, Mundy Lab (AID 2284218). In a few lines:
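Rat primary cortical cultures, AraC at DIV 5, chemical dosing DIV 7 to DIV 12 (288.33 h). Fixed cells stained for MAP2, synaptophysin and Hoechst; synapses per neuron counted by high-content imaging, loss of signal versus DMSO.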

A short description of assay [14]: BSK_BT_PBMCCytotoxicity: PBMC Cytotoxicity Assessment in the BioMAP Diversity Plus: BT Assay (AID 2284225).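 Further: PBMC viability measured by Alamar Blue dye reduction fluorescence.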 As to conditions: primary human B cells with PBMC. In a few lines:
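PBMC (75,000/well) pretreated with compound 1 h, then activated with SEB and TSST-1 (20 ng/mL each final), incubated 90 h; Alamar Blue added 6 h, fluorescence read at 546/580 nm. Fitted relative to DMSO.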

Read-out in assay [15]: Secreted IgG (sIgG), gene 3500
In words: BSK_BT_sIgG: BioMAP Diversity Plus: BT Assay for Secreted IgG (sIgG) Biomarker Activity (AID 2284226). As to conditions: primary human B cells with PBMC. In a few lines: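 Human B cell plus PBMC co-culture; secreted IgG measured by ELISA 24 h after chemical dosing. Response fitted in positive direction relative to DMSO baseline.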

A short description of assay [16]: CCTE_Mundy_HCI_hNP1_Pro_ResponderAvgInten: CCTE's Proliferation Assay in human neuroprogenitor cells, Mundy Lab (AID 2284224; active means hit-call score of the fitted dose curve at least 0.9, where 1 is the maximum;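 further: human neural progenitor cells hNP1 derived from WA09 embryonic stem cells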). In a few lines: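 Human neuroprogenitors (hNP1, WA09 lineage) receive test chemical after 40 to 44 hours of attachment. A four-hour BrdU pulse begins twenty hours later, followed by fixation and high content imaging; signal is referenced to DMSO controls.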

The nature of assay [17]: CCTE_Mundy_HCI_hN2_NOG_NeuriteCount: CCTE's Neurite Outgrowth Assay in human hN2 cells for Neurite Count, Mundy Lab (AID 2284219; active means hit-call score of the fitted dose curve at least 0.9, where 1 is the maximum). The method in brief: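 In this morphology assay, hNP1-derived neurons received test chemical 2 h post-plating and were fixed two days later in warm paraformaldehyde/sucrose containing Hoechst 33342. Neurites, labelled by rabbit anti-βIII-tubulin (1:800) and Alexa Fluor-488 (1:500), were counted automatically.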

Assay [18] in a line: CCTE_Mundy_HCI_hN2_NOG_NeuriteLength: CCTE's Neurite Outgrowth Assay in human hN2 cells for Neurite Length, Mundy Lab (AID 2284220; active means hit-call score of the fitted dose curve at least 0.9, where 1 is the maximum). In a few lines: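 Using βIII-tubulin immunofluorescence and Hoechst nuclear counterstain, this component quantifies neurite length in hNP1-derived neurons.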
Assay [19] can be described thus: CCTE_Mundy_HCI_hN2_NOG_NeuronCount: CCTE's Neurite Outgrowth Assay in human hN2 cells for Neuron Count, Mundy Lab (AID 2284221; active means hit-call score of the fitted dose curve at least 0.9, where 1 is the maximum). The method in brief:
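Read-out is the number of betaIII-tubulin-positive neurons imaged by automated high-content analysis, with DMSO as negative control.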

A short description of assay [20]: TAMU_PeakParms_SingleDonor1434_Chronotropy: Texas A&M University (TAMU) 1.5-hr Human Induced Pluripotent Stem Cell (iPSC)-derived Cardiomyocytes Calcium (Ca+2) Flux Assay for Cardiotoxicity: Chronotropy (changes in peak frequency) (AID 2284217). Particulars: actives raise or lower the signal. The method in brief: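 Beat frequency of single-donor iPSC cardiomyocytes was recorded through a calcium-sensitive dye 1.5 hours after exposure to four concentrations up to 100 uM. An EC05 point of departure was derived.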

`COP(=S)(OC)SCn1nnc2ccccc2c1=O`: the AC50 in assay [1] is 15 µM (active); in assay [2], 19.6 µM (active); in assay [3], 15.4 µM (active). For the same molecule, the molecule was classed as inactive in [4], in assay [5], in assay [6], in [7], in assay [8] and in assay [9]. Besides, the call in assay [10], in [11], in assay [12] and in [13] was inactive.
For `COCC(C)N(C(=O)CCl)c1c(C)csc1C` (stereo not given), in assay [14], the result was inactive. The concentration at half-maximal activity (AC50) in assay [15] is 13.5 µM (active).
In the case of `CCOC(=O)C(C)OC(=O)c1cc(Oc2ccc(C(F)(F)F)cc2Cl)ccc1[N+](=O)[O-]` (stereo not given), the molecule was classed as inactive in assay [1].
Turning to `COP(=O)(OC)O/C(C)=C/C(=O)N(C)C`, the outcome in [1], in assay [7], in assay [8], in assay [9], in assay [10] and in [11] was inactive. Moreover, the molecule was called inactive in assay [12], in [13] and in assay [16].
As to `CCSC(=O)N1CCCCCC1`, the result in [1], in assay [2], in assay [4], in assay [5], in assay [6] and in assay [7] was inactive. In addition, the call in [9], in assay [10], in assay [11], in assay [12] and in assay [13] was inactive.
`CC(C)=CC1C(C(=O)OCc2coc(Cc3ccccc3)c2)C1(C)C` (stereo not given): the result in assay [1] was inactive.
With `CCN(CC)c1nc(C)cc(OP(=S)(OC)OC)n1`, the AC50 was 27.4 µM (active) in assay [1]; 67.1 µM (active) in assay [8]; 79.4 µM (active) in assay [9]; 88.7 µM (active) in assay [10]; 78.6 µM (active) in assay [11]; 84.5 µM (active) in [12]. Also, the half-maximal activity concentration (AC50) in assay [17] was 72.4 µM (active); in assay [18], 60.7 µM (active); in [19] it was 50 µM (active); in assay [16], 89.2 µM (active). The result in assay [7] and in assay [13] was inactive.
Regarding `CCCCC(C#N)(Cn1cncn1)c1ccc(Cl)cc1` (stereo not given), in [20], the outcome was inactive.
Take `CC1(C)C(C=C(Cl)Cl)C1C(=O)OC(C#N)c1cccc(Oc2ccccc2)c1` (stereo not given): the AC50 in assay [1] is 3.6 µM (active); in [8] it was 0.00451 µM (active). Also, the call in assay [1], in assay [4], in [5], in assay [6], in assay [7] and in assay [9] was inactive. The result in assay [10], in assay [11], in [12] and in [13] was inactive.
Regarding `O=C1C2CC=CCC2C(=O)N1SC(Cl)(Cl)Cl` (stereo not given), the AC50 in [1] is 9.85 µM (active). Further, in assay [20], the outcome was inactive.
For the molecule `Cc1c(COC(=O)[C@@H]2[C@H](/C=C(\Cl)C(F)(F)F)C2(C)C)cccc1-c1ccccc1`, the AC50 in [1] was 395 nM (active) and 497 nM (active); in assay [4], 0.97 µM (active); in [7] it was 3.2 µM (active); in assay [8], 2.71 µM (active); in [9], 27.8 µM (active); in assay [10], 26.9 µM (active). Moreover, the concentration at half-maximal activity (AC50) in assay [11] is 3.7 µM (active); in assay [12] it was 3.15 µM (active); in assay [13], 3.14 µM (active); in [16], 3.68 µM (active). The molecule was classed as inactive in [2], in assay [5] and in assay [6].
In the case of `CCNC(=O)NC(=O)C(C#N)=NOC`, the outcome in [1], in [4], in assay [5], in [6], in [7] and in assay [8] was inactive. For the same molecule, the call in assay [9], in [10], in [11] and in assay [12] was inactive. In addition, in assay [13], the half-maximal activity concentration (AC50) was 0.0179 µM (active).
As for `COP(=S)(OC)Oc1ccc([N+](=O)[O-])c(C)c1`, in assay [1], the molecule was called inactive.
As for `CO/N=C(/C1=NOCCO1)c1ccccc1Oc1ncnc(Oc2ccccc2Cl)c1F`, the AC50 in assay [1] is 844 nM (active) and 1.02 µM (active); in assay [4], 0.142 µM (active); in [7], 3.03 µM (active); in assay [8] it was 7.61 µM (active); in assay [9] it was 3.51 µM (active); in [10], 2.74 µM (active). Besides, the results for the AC50 in assay [11], in assay [12] and in assay [13] were 4.34 µM (active), 2.16 µM (active) and 2.75 µM (active), respectively. The result in assay [2], in assay [5], in assay [6] and in assay [16] was inactive.
Take `CS(=O)(=O)c1cc(C(F)(F)F)ccc1C(=O)c1cnoc1C1CC1`: the call in assay [1], in assay [2], in assay [4], in assay [5], in assay [6] and in assay [7] was inactive. Moreover, the molecule was classed as inactive in assay [8], in [9], in [10], in assay [11], in assay [12] and in [13]. For the same molecule, in assay [16], the call was inactive.
